This note sets out measurements from PubChem BioAssay (Tox21).

Values without a mark were called inactive. Inconclusive results are not listed. Activity calls are given as the source filed them. Unless noted, the call rests on the fitted dose curve; in most records, active means well fitted curve in the direction sought with a large enough effect in the repeat runs; inconclusive means weak or mixed curves; inactive means no such curve, though single readings can be large; an effect the other way counts as inactive or inconclusive.

For assay [1], the target named is Luciferin 4-monooxygenase (Photinus pyralis) (UniProt P08659). The assay can be described thus: qHTS assay to identify small molecule inhibitors of firefly luciferase (AID 1224835). Further: nearly all actives have a fitted effect of over 25% in size. In short, it runs like this: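 Inhibition of purified Photinus luciferase is measured by luminescence. Substrate levels (D-luciferin, ATP) sit at their KM values. Each compound is tested in a concentration series.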
Sequence of Luciferin 4-monooxygenase (Photinus pyralis) (P08659 whole entry, looked up): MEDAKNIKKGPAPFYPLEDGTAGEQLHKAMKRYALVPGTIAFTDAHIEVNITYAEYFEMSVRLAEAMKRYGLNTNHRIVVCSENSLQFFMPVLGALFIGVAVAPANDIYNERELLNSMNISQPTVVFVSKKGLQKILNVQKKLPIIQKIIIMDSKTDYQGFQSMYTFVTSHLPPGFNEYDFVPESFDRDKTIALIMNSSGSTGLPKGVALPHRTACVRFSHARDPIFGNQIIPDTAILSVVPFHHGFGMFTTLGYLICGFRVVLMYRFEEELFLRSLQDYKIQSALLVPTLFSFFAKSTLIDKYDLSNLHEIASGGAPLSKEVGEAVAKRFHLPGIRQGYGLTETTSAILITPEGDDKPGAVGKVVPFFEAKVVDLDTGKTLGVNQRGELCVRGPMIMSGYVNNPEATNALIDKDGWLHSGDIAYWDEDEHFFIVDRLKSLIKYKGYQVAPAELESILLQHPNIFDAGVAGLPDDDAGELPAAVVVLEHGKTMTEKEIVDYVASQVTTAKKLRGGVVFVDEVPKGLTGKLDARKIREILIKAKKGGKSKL

The target of assay [2] is Nuclear receptor subfamily 1 group I member 3 (Homo sapiens) (UniProt Q14994). The assay can be described thus: qHTS assay to identify small molecule antagonists of the constitutive androstane receptor (CAR) signaling pathway (AID 1224838).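 Further: HepG2 cells stably expressing hCAR with CYP2B6 luciferase reporter stimulated by CITCO; nearly all actives have a fitted effect of over 40% in size.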 Further: potency means the concentration at half of the fitted maximal effect. In short, it runs like this: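 Quantitative HTS in double-stable HepG2-CYP2B6-hCAR cells. After 4 h plating, cells get compound (15 concentrations) and CITCO at 50 nM final, incubate 24 h at 37 C, then ONE-Glo luminescence is read.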
Sequence of Nuclear receptor subfamily 1 group I member 3 (Homo sapiens) (Q14994 whole entry, looked up): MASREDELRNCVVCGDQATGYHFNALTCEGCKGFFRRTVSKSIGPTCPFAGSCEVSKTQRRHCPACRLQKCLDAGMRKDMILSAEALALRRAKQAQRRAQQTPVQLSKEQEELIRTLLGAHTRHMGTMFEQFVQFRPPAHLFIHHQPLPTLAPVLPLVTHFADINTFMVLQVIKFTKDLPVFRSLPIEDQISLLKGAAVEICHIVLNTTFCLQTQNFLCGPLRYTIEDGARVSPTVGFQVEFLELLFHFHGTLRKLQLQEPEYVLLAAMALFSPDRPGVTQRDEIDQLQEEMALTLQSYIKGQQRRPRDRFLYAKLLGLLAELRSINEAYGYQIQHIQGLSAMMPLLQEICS
Background: In qHTS, concentration-response curves come from the screen itself.

A short description of assay [3]: qHTS assay to identify small molecule antagonists of the estrogen related receptor signaling pathway with the pleiotropic PPARgamma coactivator (PGC) from Tox21 10K library - cell viability counter screen (AID 1224840; active means well fitted cell-killing curve with a large enough effect in the repeat runs, not every such curve was filed as active; further: nearly all actives have a fitted effect of over 40% in size). In short, it runs like this:
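Compounds in DMSO, alongside positive and negative controls, were pinned onto PGC/ERR cells (2,000 per well). Exposure lasted 17.5 hours at 37 C, followed by a 30-minute CellTiter-Fluor incubation and fluorescence reading.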

Assay [4] is described as follows: qHTS assay to identify small molecule antagonists of the estrogen related receptor signaling pathway with the pleiotropic PPARgamma coactivator (PGC) from Tox21 10K library (AID 1224841; call rule not given here; further: actives are mostly falling curves and most rising ones were filed inactive; nearly all actives have a fitted effect of over 50% in size; further: potency means the concentration at half of the fitted maximal effect). In short, it runs like this: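 Compound exposure ran 18 hours at 37 C in PGC/ERR cells (2,000/well) that had first rested 6 hours in a 37 C/5% CO2 incubator. Luciferase activity was then detected with One-Glo after a 30-minute room-temperature step.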

Assay [5] can be described thus: qHTS assay to identify small molecule agonists of the estrogen related receptor signaling pathway with the pleiotropic PPARgamma coactivator (PGC) from Tox21 10K library (AID 1224842). Further: nearly all actives have a fitted effect of over 15% in size. In short, it runs like this: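 Luminescence from One-Glo (30 min, room temperature) measured after PGC/ERR cells had 18 h at 37 C with pinned compound (23 nL in DMSO). Cells had been seeded at 2,000 per well and pre-incubated 6 h.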

Assay [6] can be described thus: qHTS assay to identify small molecule agonists of the hypoxia (HIF-1) signaling pathway - cell viability counter screen (AID 1224844; calls by dose curve; further: nearly all actives have a fitted effect of over 50% in size). In short, it runs like this: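 Luminescent ATP content (CellTiter-Glo, 30 min, room temperature) served as the viability measure in HRE-bla ME-180 cells exposed to compounds for 17 hrs in low-serum medium (0.5% dialyzed FBS).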
The nature of assay [7]: qHTS assay to identify small molecule agonists of H2AX (AID 1224845; active means well fitted activation curve with a large enough effect in the signal ratio in the repeat runs, not every such curve was filed as active; the % refers to the signal ratio). In short, it runs like this: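 Phospho-H2AX Ser139 measured by HTRF (ex 320 nm; em 665 and 620 nm) after 24 hr antibody incubation. Compounds, 15 concentrations, 0.76% DMSO, were applied to CHO-K1 cells for 3hr at 37C before lysis.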
Assay [8] is described as follows: qHTS assay to identify small molecule antagonists of the estrogen related receptor (ERR) signaling pathway from Tox21 library (AID 1224848). Further: nearly all actives have a fitted effect of over 50% in size. Further: potency means the concentration at half of the fitted maximal effect. In short, it runs like this:
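Antagonist-mode screen of the Tox21 10K library in an NTP-provided ERR reporter cell line; 18 h compound exposure at 37 C, luminescence measured with ONE-Glo.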

Assay [9] in a line: qHTS assay to identify small molecule agonists of the estrogen related receptor (ERR) signaling pathway from Tox21 library (AID 1224849; calls by dose curve; further: nearly all actives have a fitted effect of over 15% in size). Conditions: ERR reporter cell line, ONE-Glo luciferase, 18 h; at 92.4 µM (top of the series) unless noted. In short, it runs like this:
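We plated ERR reporter cells, waited 6 h, added compounds in DMSO by pin tool and incubated them 18 h at 37 C. ONE-Glo was then added and luminescence read after 30 min.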

The nature of assay [10]: qHTS RealTime-Glo MT Cell Viability Assay in HepG2 cells - 24 hour (AID 1224867). Further: nearly all actives have a fitted effect of over 50% in size. In short, it runs like this: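 Real-time, nonlytic viability: 600 HepG2 cells/well mixed with NanoLuc enzyme plus prosubstrate; 5 h settle, compound (DMSO) added by pintool; luminescence monitored over 40 h at 37 C.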
Assay [11] is described as follows: qHTS RealTime-Glo MT Cell Viability Assay in HEK293 cells - 32 hour (AID 1224868). Further: nearly all actives have a fitted effect of over 50% in size. Further: potency means the concentration at half of the fitted maximal effect. In short, it runs like this:
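Cells + reagent dispensed (600 cells/well, HEK293) → 5 h at 37 C/5% CO2 → 23 nL compound in DMSO pinned → 40 h at 37 C → luminescence read at 0, 8, 16, 24, 32, 40 h.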

Assay [12] in a line: A CellTox Green Cytotoxicity Assay to monitor cytotoxicity in HEK293 cells - 0 hour (AID 1224869). Further: nearly all actives have a fitted effect of over 50% in size. In short, it runs like this: (§1)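 Each value comes from one timepoint of a single continuous run in which HEK293 cells with CellTox Green were exposed to compound for up to 40 h at 37 C, dye fluorescence rising with cell death.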
Assay [13] in a line: qHTS RealTime-Glo MT Cell Viability Assay in HepG2 cells - 40 hour (AID 1224870). Further: nearly all actives have a fitted effect of over 50% in size. In short, it runs like this: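 Real-time viability: cells seeded at 600 per well together with NanoLuc and cell-permeant prosubstrate, compounds added after 5 h incubation. Luminescence tracked at 0, 8, 16, 24, 32 and 40 h of exposure.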
Assay [14] is described as follows: A CellTox Green Cytotoxicity Assay to monitor cytotoxicity in HEK293 cells - 40 hour (AID 1224871). Further: nearly all actives have a fitted effect of over 45% in size. In short, it runs like this: as §1
The nature of assay [15]: qHTS assay to identify small molecule agonists of the constitutive androstane receptor (CAR) signaling pathway - cell viability counter screen (AID 1224836). Further: nearly all actives have a fitted effect of over 45% in size. In short, it runs like this:
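Cells were seeded and incubated 4 hrs. Compounds were added across 15 concentrations together with PK11195 at 0.75 uM final. Plates were incubated 23 hrs at 37 C. CellTiter-Fluor was added and fluorescence measured.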

A short description of assay [16]: qHTS assay to identify small molecule antagonists of the constitutive androstane receptor (CAR) signaling pathway - cell viability counter screen (AID 1224837). Further: nearly all actives have a fitted effect of over 45% in size. Further: potency means the concentration at half of the fitted maximal effect. In short, it runs like this:
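Fluorescence from CellTiter-Fluor served as the viability signal. Human hepatoma HepG2 cells stably bearing hCAR and CYP2B6-2.2kb received compound plus CITCO (50 nM final) for 23 hr.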

The target of assay [17] is Nuclear receptor subfamily 1 group I member 3 (Homo sapiens) (UniProt Q14994). The assay can be described thus: qHTS assay to identify small molecule agonists of the constitutive androstane receptor (CAR) signaling pathway (AID 1224839).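 Further: HepG2 cells stably carrying human CAR and a CYP2B6 luciferase reporter; nearly all actives have a fitted effect of over 15% in size.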 In short, it runs like this: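 Cells were plated and incubated 4 hrs, then dosed with compounds at 15 concentrations. PK11195 was added to 0.75 uM final. After 24 hrs at 37 C, luciferase luminescence was measured.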

Assay [18] is described as follows: qHTS assay to identify small molecule agonists of the hypoxia (HIF-1) signaling pathway (AID 1224846; active means well fitted activation curve with a large enough effect in the signal ratio in the repeat runs, not every such curve was filed as active; the % refers to the signal ratio). In short, it runs like this: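 Measured by blue/green FRET after loading CCF4-AM: beta-lactamase expressed from a hypoxia response element in ME-180 cells. Test agents were delivered in DMSO and left 17 hrs; cells had been plated 5 hrs earlier in low-serum (0.5% dialyzed FBS) medium.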

Assay [19] in a line: qHTS assay to identify small molecule agonists of H2AX - cell viability counter screen (AID 1224847; calls by dose curve; further: top concentration of the series differs between compounds; nearly all actives have a fitted effect of over 30% in size). In short, it runs like this: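 Cytotoxicity counter screen in wild-type CHO-K1 cells: a 3 hr compound treatment at 37C across 15 concentrations, followed by CellTiter-Glo luminescence to gauge viable cells.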
Assay [20] has as its target Thyrotropin receptor (Homo sapiens) (UniProt P16473). Description: qHTS assay to identify small molecule agonists of the thyroid stimulating hormone receptor (TSHR) signaling pathway (AID 1224843; calls by dose curve; further: nearly all actives have a fitted effect of over 45% in size). In short, it runs like this:
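Screening of the Tox21 10K collection used HEK293 cells engineered with TSHR at 800 cells per well. After a 30-min room-temperature compound exposure, HTRF cAMP reagents were added and fluorescence recorded 1 h later.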
On the % scale 0 is the no-effect control and ±100 the full control effect.

Sequence of Thyrotropin receptor (Homo sapiens) (P16473 whole entry, looked up): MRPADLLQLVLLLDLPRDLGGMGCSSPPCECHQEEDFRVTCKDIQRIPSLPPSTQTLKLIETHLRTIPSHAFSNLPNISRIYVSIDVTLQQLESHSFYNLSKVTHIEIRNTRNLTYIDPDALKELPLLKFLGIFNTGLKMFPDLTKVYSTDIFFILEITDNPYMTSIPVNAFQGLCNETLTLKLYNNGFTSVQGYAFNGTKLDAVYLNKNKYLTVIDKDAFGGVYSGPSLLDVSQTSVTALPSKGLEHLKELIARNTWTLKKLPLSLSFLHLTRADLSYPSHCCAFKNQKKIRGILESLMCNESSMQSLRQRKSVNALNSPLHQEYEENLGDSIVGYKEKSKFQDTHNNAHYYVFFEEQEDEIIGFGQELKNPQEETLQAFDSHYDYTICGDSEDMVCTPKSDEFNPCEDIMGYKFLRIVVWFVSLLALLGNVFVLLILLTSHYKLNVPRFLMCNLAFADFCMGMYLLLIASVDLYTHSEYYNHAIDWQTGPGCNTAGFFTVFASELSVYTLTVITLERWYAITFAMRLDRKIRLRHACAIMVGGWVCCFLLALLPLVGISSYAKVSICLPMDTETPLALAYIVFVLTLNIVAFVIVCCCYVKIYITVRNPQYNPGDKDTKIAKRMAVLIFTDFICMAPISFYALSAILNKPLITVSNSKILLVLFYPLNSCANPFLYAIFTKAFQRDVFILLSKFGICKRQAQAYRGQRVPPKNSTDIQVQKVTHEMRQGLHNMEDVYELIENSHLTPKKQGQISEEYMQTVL

`C=C(C)CN(CC)c1c([N+](=O)[O-])cc(C(F)(F)F)cc1[N+](=O)[O-]`: the Potency entry in assay [1], in [2], in assay [3], in assay [4], in assay [6] and in assay [7] was “inactive” each time. Besides, the Potency entry in assay [8], in [10], in assay [11], in assay [12], in assay [13] and in assay [14] was “inactive” each time. Moreover, the outcome in assay [5] was inactive. For the same compound, in assay [9], the activity change, positive = activation is 1.77%.

As for `O=c1oc2ccccc2c(O)c1C1CCCc2ccccc21` (stereo not drawn), the Potency result in [15], in [16], in assay [2], in [17], in assay [3] and in assay [6] was “inactive” throughout. The Potency entry in [7], in [19], in assay [10], in [11], in assay [12] and in assay [13] was “inactive” in each case. Moreover, the Potency result in [14] was “inactive”. Besides, the Potency in assay [4] is 54.5 µM (active). Further, the compound was called inactive in assay [5] and in assay [18]. In assay [9], the activity change, positive = activation is -20.9%.

For `CC(CC(C#N)(c1ccccc1)c1ccccc1)N(C)C` (stereo not drawn), the Potency entry in assay [1], in [2], in assay [3], in assay [7], in [19] and in [10] was “inactive” throughout. Also, the Potency entry in assay [12] and in assay [13] was “inactive” in each case. The result in assay [18] was inactive.

For the compound `Cc1ncsc1CCCl`, the Potency result in [1], in assay [16], in assay [3], in assay [20], in [6] and in assay [7] was “inactive” throughout. In addition, the Potency result in [19], in assay [10], in assay [11], in assay [12], in assay [13] and in assay [14] was “inactive” each time. Further, the outcome in assay [18] was inactive.

In the case of `COc1ccc2c(c1OC)CN1CCc3cc4c(cc3C1C2)OCO4` (stereo not drawn), the Potency result in [1], in [16], in [3], in [6], in assay [10] and in assay [12] was “inactive” each time. Besides, the Potency result in [13] and in assay [14] was “inactive” each time.

Take `C[C@]1(O)CC[C@H]2[C@@H]3CCC4=CC(=O)CC[C@]4(C)[C@@]3(F)[C@@H](O)C[C@@]21C`: the Potency entry in [1], in [16], in [3], in [20], in assay [6] and in assay [19] was “inactive” each time. For the same compound, the Potency result in assay [10], in [11], in assay [12], in assay [13] and in [14] was “inactive” throughout. The compound was classed as inactive in assay [18].

Turning to `CC(C)CC(N(C)C)C1(c2ccc(Cl)cc2)CCC1` (stereo not drawn), the Potency result in assay [1], in assay [16], in assay [3], in assay [4], in [20] and in assay [6] was “inactive” in each case. Further, the Potency result in assay [7], in [8], in [10], in assay [11], in [12] and in [13] was “inactive” throughout. The compound was called inactive in assay [5] and in assay [18]. The activity change, positive = activation in [9] was 1.9% [at 42.5 µM].

For the compound `O=C(Nc1ccccc1)N(Cc1ccc(Cl)cc1)C1CCCC1`, the Potency result in assay [1], in assay [6], in assay [7], in [12], in assay [13] and in assay [14] was “inactive” in each case. The Potency in [16] is 61.1 µM (active); in assay [8], 54.5 µM (active); in assay [11], 24.5 µM (active). Besides, the call in assay [5] and in assay [18] was inactive. Besides, the activity change, positive = activation in [9] is -60.6%.

For the compound `NC1=NC(=O)C(c2ccccc2)O1` (stereo not drawn), the Potency result in [1], in assay [16], in [3], in assay [20], in [6] and in assay [7] was “inactive” in each case. Also, the Potency entry in [19], in assay [10], in assay [12] and in [13] was “inactive” throughout. For the same compound, in [18], the outcome was inactive.

Take `Nc1n[nH]c(N)n1`: the Potency entry in [1], in assay [3], in assay [20], in assay [6], in [7] and in [19] was “inactive” in each case. Besides, the Potency result in assay [10], in assay [12], in assay [13] and in assay [14] was “inactive” each time. The Potency in assay [2] was 27.8 µM (active). In assay [18], the result was inactive.
